# An excerpt weighted towards active compounds, which were near 8% of everything screened.
# KB-V1 MDR tox – kills drug-selected multidrug resistant KB-V1 cells; Potency, µM (series often up to 46.1 µM), actives largely listed as cytotoxic; AID 1347076; hit rate 3.4% among 400,000; KB-V1 MDR cells viability, CellTiter-Glo, 72 h; further: on the % scale 0 is the no-effect control and ±100 the full control effect; nearly all actives have a fitted effect of over 60% in size
#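 Potencies derive from concentration-effect curves fitted to normalized luminescence (CellTiter-Glo) of KB-V1 cells treated for 72 h at 37 degrees C in phenol-red-free DMEM containing 10% FBS.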
# KB-3-1 cytotox – KB-3-1 parental cell cytotoxicity | hit rate 1.4% among 400,000 | KB-3-1 viability, CellTiter-Glo ATP luminescence, 72 h | AID 1347075 | Potency, µM (titrated, usually from 46.1 µM), usual class: cytotoxic; further: on the % scale 0 is the no-effect control and ±100 the full control effect; nearly all actives have a fitted effect of over 60% in size
#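 Screening of KB-3-1 cells (DMEM, 10% FBS, phenol-red free) ran from lowest to highest compound concentration; after 72 h at 37 °C viability was read luminescently and curves fitted.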
# HT1080-NT tox – kills 2HG-producing HT-1080-NT fibrosarcoma cells; HT-1080-NT fibrosarcoma viability, CellTiter-Glo ATP luminescence, 48 h; Potency, µM (titrated, usually from 46.1 µM), for inactives: top-dose activity, negative = less viability, usual class: cytotoxic; hit rate 1.6% among 360,000;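 further: NT is the 2HG producing partner of a matched IDH1 knockdown line; 0% = DMSO-treated cells and -100% = media-only wells without cells; nearly all actives have a fitted effect of over 55% in size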
#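 Read-out is CellTiter-Glo luminescence after 10 minutes at room temperature, following 48 hours' compound treatment of HT-1080-NT cells (750 cells/well, RPMI, 5% FBS, 37 degrees C).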
# MCF10A rereplic – inducers of DNA re-replication in MCF 10A breast cells; Potency, µM (series often up to 46.1 µM), for the others: at the top dose activity, positive = re-replication, hits mostly activators; AID 624296; hit rate 2.9% among 350,000; MCF 10A DNA re-replication, Hoechst nuclear intensity, 48 h; further: % of control where 0% means no effect; nearly all actives have a fitted effect of over 50% in size
# HT1080 IDH1KD tx – HT-1080 IDH1 knockdown cell toxicity (counter line). HT-1080 IDH1 knockdown viability, ATP luminescence, 48 h. AID 686971. Potency, µM (titrated, usually from 46.1 µM), for the others: at the highest dose activity, negative = toxicity, usual class: cytotoxic. hit rate 2% among 360,000;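 further: 0% = DMSO wells and -100% = cell-free medium wells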
#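 % activity derives from luminescence (CellTiter-Glo), normalised to DMSO and no-cell wells. HT-1080-IDH1KD cells, 750/well, had 48 h compound exposure at 37 °C.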
# SW480 rereplic – DNA re-replication induction in SW480 cells | SW480 DNA re-replication, Hoechst DNA content imaging, 48 h | Potency, µM (highest dose often 46.1 µM), for inactives: at the highest dose re-replication activation, most hits filed as activators | hit rate 1.8% among 340,000; further: % of control where 0% means no effect; nearly all actives have a fitted effect of over 55% in size
#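 Image-based DNA-content assay: after two days of treatment, nuclei were labelled with the DNA dye Hoechst and imaged, and hits were compounds raising the count of nuclei showing high fluorescence intensity.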
# * marks the source's active call; other numbers are inactive results; i = inactive; u = inconclusive; x = not tested or not shown; [ ] = another dose, or the depositor's remark. The call rests on the fitted dose curve; in most records, active means well fitted curve in the direction sought with a large enough effect; inconclusive means small, poorly fitted or top-dose-only effect, or another doubt; inactive means no such curve, though single readings can be large; an effect the other way counts as inactive or inconclusive. Potency means the concentration at half of the fitted maximal effect.
SMILES,KB-V1 MDR tox,KB-3-1 cytotox,HT1080-NT tox,MCF10A rereplic,HT1080 IDH1KD tx,SW480 rereplic
C/C(=N\NC(N)=O)c1ccc(Cl)cc1,12µM*,u,-2%,-10%,0%,u
CN(C)CCNC(=O)c1onc(CSc2ccncc2)c1C(=O)NCCN(C)C,i,i,0%,-1%,12%,3%
COc1ccc(NC(=O)c2c(N)c(C(=O)c3ccc(OC)cc3)n3ccccc23)cc1,i,i,x,x,x,x
CCCCNC(=O)C[C@@H]1C[C@@]2(C(=O)OC)CC(C)(C)CC=C2N(Cc2cccc3ccccc23)C1=O,u,i,-27%,x,u,x
CCCCCCCCCCCC(=O)NC(C(=O)O)C(O)c1ccccc1 (centres undefined),i,i,-21%,u,-14%,5%
CC(C)(C)NCC(O)COc1ccccc1C(=O)CCc1ccccc1 (centres undefined),i,i,16µM*,11%,u,u
COc1ccc(NC(=O)CCCc2nc(-c3ccco3)no2)c(OC)c1,i,i,x,x,x,x
CCOC(=O)Cc1cnc(NC(=O)CSc2nc(C)cc(C)n2)s1,u,i,-3%,4%,4%,-4%
CCOc1cc(/C=C/c2nc3cc(C)c(C)cc3s2)ccc1OCC(=O)N1CCOCC1,10µM*,i,4%,13µM*,13%,u
CCCS(=O)(=O)c1ncc(Cl)c(C(=O)Nc2c(C(=O)c3ccccc3)oc3ccccc23)n1,i,i,x,x,x,x
COc1ccc2c(CC(=O)Nc3ccc(C)cc3)coc2c1,i,i,x,x,x,x
COc1cccc(NC(=O)c2ccc(CN3CCN(c4ccccc4)CC3)cc2)c1,u,8.9µM*,-24%,u,u,-2%
CCC(=O)N1c2ccc(S(=O)(=O)N3CCN(c4ccccc4)CC3)cc2CC1C (centres undefined),i,i,x,x,x,x
N#Cc1c(N)n(-c2cccc(C(=O)O)c2)c2nc3ccccc3nc12,i,i,2%,21µM*,-2%,u
Cc1cccn2c(=O)c3cc(C(=O)NC4CCCCC4)c(=N)n(CCN4CCOCC4)c3nc12,i,i,0%,u,16%,u
COc1ccc(-c2csc3nc(-c4ccc(F)cc4)oc(=O)c23)cc1OC,i,i,x,x,x,x
Cc1nn(-c2ccccc2)c2c1cc1c(=O)[nH]c(=O)nc-1n2-c1cccc(Cl)c1,i,i,x,x,x,x
O=C(Nc1nnc(-c2ccco2)o1)c1ccc([N+](=O)[O-])s1,u,u,u,21µM*,u,u
COc1ccc2nc(NN=C(C)c3ccccn3)cc(C)c2c1,1.2µM*,u,-29%,u,12µM*,u
Cn1c(=O)c(/C=C/c2ccccc2)nc2ccccc21,15µM*,u,-5%,12µM*,-5%,u
Cc1ccc(-c2cc(C(=O)Nc3nccs3)c3ccccc3n2)o1,7.3µM*,i,7%,u,6%,u
Cc1nc([N+](=O)[O-])c(Br)n1CC(=O)c1ccccc1,i,i,u,u,u,u
CCCSCCCNC(=O)c1ccc2c(c1)sc1nc(-c3ccc(OCC)cc3)cn12,i,i,x,x,x,x
CCOC(=O)c1c(-c2ccccc2)csc1NC(=O)c1cc(-c2ccc(Cl)cc2)on1,i,i,x,x,x,x
O=C(NCC1CCCO1)c1cc2c([nH]c3ccccc32)c(-c2cccc(Cl)c2)n1 (centres undefined),u,u,-25%,u,-25%,21µM*
SMILES,KB-V1 MDR tox,KB-3-1 cytotox,HT1080-NT tox,MCF10A rereplic,HT1080 IDH1KD tx,SW480 rereplic
CCOc1ccc(OCCC(=O)OCC(=O)N2CCN(S(=O)(=O)c3ccc(C)cc3)CC2)cc1,i,i,u,u,-15%,11%
Cc1cc(C)c(S(=O)(=O)Nc2cccc3nsnc23)c(C)c1,15µM*,18µM*,-1%,u,0%,1%
O=C(/C=C/c1ccccc1)NC(NC(=S)Nc1cccc(Cl)c1)C(Cl)(Cl)Cl (centres undefined),u,u,u,7.3µM*,u,u
COC(=O)C1CCN(C(=O)c2ccc(SC)cc2OC)CC1,i,i,3%,-3%,2%,-5%
O=c1c2c3nc4ccccc4nc3n(/N=C/c3ccccn3)c2ncn1-c1ccccc1,u,i,5.8µM*,3.3µM*,u,23µM*
CSc1nc(NCC(C)O)c2c3c(sc2n1)CN(C)CC3 (centres undefined),i,i,2%,-5%,0%,-6%
CCOC(=O)C1=CN(CC2CCCO2)C=C(C(=O)OCC)C1c1ccccc1C(F)(F)F (centres undefined),i,i,u,13µM*,14%,15µM*
COc1ccc(-c2cc3nc(C)c(CCC(=O)NCc4ccco4)c(C)n3n2)c(OC)c1,4.6µM*,i,-1%,10%,-4%,-2%
COc1ccc(-c2ccnc(SCC(=O)c3ccc(OC)c(OC)c3)n2)cc1,16µM*,i,7%,-1%,0%,7%
Cc1cc[n+](CC(=O)c2ccc(NC(=O)c3ccccc3)cc2)c2ccccc12,i,10µM*,u,u,-21%,29%
COc1ccc(CN2C(=O)CCC2(C)C(=O)NC2CCCCCC2)cc1 (centres undefined),15µM*,i,1%,17%,7%,-3%
O=C1CC(c2ccccc2)Cc2nc(NC3CC3)ncc21 (centres undefined),i,i,21%,-2%,6%,-8%
COC(=O)c1ccc(-n2nnnc2SCC(=O)N2CCCCC2)cc1,21µM*,i,-5%,6%,-15%,8%
O=C1CN(C(=O)CSc2nnnn2-c2ccc(Cl)cc2)c2ccccc2N1,16µM*,i,5%,7%,2%,-2%
Cc1cccc(-c2nc(SCC(=O)NCC3CCCO3)c3c(=O)n(C)c(=O)n(C)c3n2)c1 (centres undefined),i,i,x,x,x,x
O=C(NCCc1ccccc1)c1ccc2c(c1)N(Cc1ccc(Cl)cc1)C(=O)c1ccccc1S2(=O)=O,i,i,x,x,x,x
CCC(Sc1nnc(C)n2c1cc1occc12)C(=O)Nc1ccccc1OC (centres undefined),i,i,x,x,x,x
Cc1occc1C(=O)N/N=C/c1ccc(N(C)C)cc1,i,i,u,7%,23µM*,-47%
Cc1ccc(C(C(=O)NC2CCCC2)N(C(=O)Cc2cccs2)c2ccc(C)c(C)c2)o1 (centres undefined),21µM*,i,0%,1%,u,u
COc1cc(OC)cc(C(=O)NNC(=O)c2ccc3ccccc3n2)c1,u,u,u,17%,21µM*,u
CC1CCN(Cc2nnnn2CCCC(=O)NC(c2ccccn2)C(F)(F)F)CC1 (centres undefined),u,i,8%,21µM*,2%,3%
CCc1ccccc1-n1c(C)nc2cc(C(=O)NCCc3ccc(Cl)cc3)ccc21,i,i,x,x,x,x
